# Source: PubChem BioAssay (Bradner/Qi Labs at DFCI)
# This is one part of a sample in which hits are shown more often than they occur.
# CBX7 inh = CBX7 inhibition, primary AlphaScreen; O95931; AID 1224903; normalised signal (fraction of DMSO) (no concentration beside the values); AlphaScreen His6-CBX7 / biotin-H3K27me3 peptide binding; hits give low values; 66,000 compounds, 1.1% hits; in the data active = normalised signal below about 0.5
# Target sequence (O95931 whole entry, looked up): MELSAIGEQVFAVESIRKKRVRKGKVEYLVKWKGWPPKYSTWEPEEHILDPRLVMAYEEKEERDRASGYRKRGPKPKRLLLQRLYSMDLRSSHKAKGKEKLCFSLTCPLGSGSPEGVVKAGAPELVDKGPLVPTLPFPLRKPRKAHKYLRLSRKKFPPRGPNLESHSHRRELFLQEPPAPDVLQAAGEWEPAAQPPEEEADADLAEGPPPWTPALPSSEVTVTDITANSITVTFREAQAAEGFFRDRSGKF
# Hits are given with their value; - = inactive.
SMILES,CBX7 inh
CC(C)Sc1oc(-c2ccc(F)cc2)nc1S(=O)(=O)c1ccc(F)cc1,-
COc1ccc(-c2nc3sccn3c2Nc2ccc3c(c2)OCO3)cc1,0.47
COc1ccc(-c2nnc(NC(=O)c3ccc(S(=O)(=O)N(C)C4CCCCC4)cc3)o2)cc1,-
CCOC(=O)c1ccccc1NC(=O)Cc1c(C(=O)O)[nH]c2ccccc12,-
CCOC(=O)C1CCN(C(=O)c2ccc(CNc3c(NC4CCCC4)c(=O)c3=O)cc2)CC1,-
c1ccc(-c2csc(Nc3ncccn3)n2)nc1,0.00885
Cc1nc(-c2cccc(NC(=O)C(C)C)c2)cs1,-
O=C(Nc1nc(-c2ccccn2)cs1)c1ccc(S(=O)(=O)N2CCOCC2)cc1,0
Fc1ccccc1-c1nc(NCc2ccccc2Cl)c2ccccc2n1,-
CCOc1ccc(NC(=O)c2cn(CC)c(=O)c3cc(OC)c(OC)cc23)cc1,-
CCS(=O)(=O)NC(C)C(c1cccs1)N1CCN(c2ccc(OC)cc2)CC1 (stereo not given),-
Cc1cccc(N2CCN(CCNC(=O)c3cc4sccc4n3C)CC2)c1C,-
CCOc1ccc2nc(N3CCCC(C(=O)NCc4ccc(Cl)cc4)C3)sc2c1 (stereo not given),-
CCOc1ccc(N2CC(c3nc4ccccc4n3Cc3ccccc3)CC2=O)cc1 (stereo not given),-
COc1ccc(OC)c(CNC(=O)CCc2cn(C)c3ccccc23)c1,-
COCc1nnc(NC(=O)c2ccc(S(=O)(=O)N3CCCCC3C)cc2)o1 (stereo not given),-
Cc1ccn2c(Nc3ccc4c(c3)OCCO4)c(-c3cccs3)nc2c1,-
COc1cccc(-n2c(-c3ccccc3F)nc3c(cnn3-c3ccc(C)cc3)c2=O)c1,-
CCN(C(=O)Cn1nc(-c2ccc(OC)cc2)ccc1=O)c1cccc(C)c1,-
CCN(Cc1ccccc1)S(=O)(=O)c1ccc(C(=O)Nc2nnc(C3CC3)o2)cc1,-
Cc1cccc(C)c1Nc1c(-c2ccccn2)nc2ccccn12,0.23
C=CCN(c1ccccc1)S(=O)(=O)c1ccc2[nH]cc(C(=O)NCCc3ccccc3)c(=O)c2c1,-
CC1CCN(c2nc3ccc(C(=O)NCCN4CCCCCC4)cc3s2)CC1,-
COc1ccccc1C(CC(=O)NC1CCOC(C)(C)C1)c1ccc(OC(C)C)cc1 (stereo not given),-
N#Cc1nc(COc2cccc(Cl)c2)oc1N1CCCCCC1,0.45
SMILES,CBX7 inh
Cc1nc2cc(NC(=O)c3ccc(S(=O)(=O)N4CCC(C)CC4)cc3)ccc2s1,-
O=C(C1CCN(c2nnc(-n3cccc3)s2)CC1)N1CCCCCC1,-
CC(C)=CCSc1nnc(-c2cccnc2)o1,-
C=CCN(CC=C)S(=O)(=O)c1ccc(C(=O)Nc2sc3c(c2C(=O)OC)CCN(C)C3)cc1,-
CC(=O)NCCNC(=O)CCc1nc2sc3c(c2c(=O)[nH]1)CCCC3,-
O=C(Nc1ccc2oc(-c3ccccc3Cl)nc2c1)c1ncn[nH]1,0.043
Cc1cc(N2CCC(C)CC2)nc2ccc(NC(=O)Cc3cccc(C(F)(F)F)c3)cc12,-
COc1ccc(CNC(=O)c2cnn3c(C(F)(F)F)cc(-c4ccccc4)nc23)cc1,-
Fc1ccccc1-c1nc(-c2ccccc2)c(-c2ccc(Sc3ccccc3)cc2)[nH]1,-
CCc1ccc(NC(=O)[C@H](C(C)CC)N2Cc3ccccc3C2=O)cc1 (stereo not given in full),-
COc1ccc(N2CCN(c3oc(COc4ccc(F)cc4)nc3C#N)CC2)cc1,-
Clc1ccc(Nc2c(-c3ccccn3)nc3ccc(Cl)cn23)cc1,-
Cc1cccn2c(Nc3ccc4c(c3)OCCO4)c(-c3ccc(N(C)C)cc3)nc12,0.41
O=C(CCc1nc2sc3c(c2c(=O)[nH]1)CCCC3)NCc1ccccn1,0.341
COc1cccc(-c2nnc(NC(=O)c3ccc(S(=O)(=O)N4CCCC4)cc3)o2)c1,-
CCOc1ccc(-n2c(-c3ccccc3F)nc3c(cnn3-c3ccccc3)c2=O)cc1,-
COc1ccc(Oc2cc([N+](=O)[O-])cc3c2C(=O)Nc2cc(Cl)ccc2O3)cc1,0.42
CCOc1ccc(-n2c(Cc3cc(=O)[nH]c(=O)[nH]3)nnc2SCc2ccccc2)cc1,-
O=C(CN1C(=O)COc2ccc(S(=O)(=O)N3CCOCC3)cc21)NCCc1ccccc1,-
O=C(c1cc2c(s1)-c1ccccc1OC2)N1CCN(c2ncccn2)CC1,-
CCc1ccc(NC(=O)CN(c2ccc(C(C)C)cc2)S(=O)(=O)c2c(C)nn(C)c2C)cc1,-
Cc1ccc(CCNC(=O)c2nc(-c3ccccc3F)oc2C)cc1,-
O=C(O)c1c[nH]c2ccc(S(=O)(=O)NCCCN3CCCC3=O)cc2c1=O,0.5
COC(=O)c1cccc(CNCCc2c(C)[nH]c3ccc(OC)cc23)c1,-
COc1ccc(N2CCN(c3oc(COc4ccccc4C)nc3C#N)CC2)cc1,-
Cc1nn(-c2ccc(F)cc2)c2c1C(=O)CC(C)(C)C2,-
CN(C1CCCCC1)S(=O)(=O)c1ccc(C(=O)Nc2ccc(-c3nc4ccccc4[nH]3)cc2)cc1,-
